# Measured values published in PubChem BioAssay AID489025 (Southern Research Specialized Biocontainment Screening …, 2010).
# The campaign covered roughly 2,300 compounds. About 790 (34%) were called active. Some of the results follow. Results with a measured potency or affinity are listed apart. Unmarked numbers belong to inactive results. No rule for the calls is given here.
# Test: THP-1 cell cytotoxicity, dose response, cytotoxicity control for non-replicating M. tuberculosis project (AID 489025)
# Details: THP-1 cell viability; series mostly up to 40 µM; viability: at the top concentration
row,SMILES,viability [%]
1,O=C(CNC(=O)c1ccccc1)OC1CCCCC1,92.2
2,O=[N+]([O-])c1ncccc1Oc1nc(-c2cccnc2)nc2ccccc12,88
3,CCOc1ccc(N2CC(=O)Nc3ccccc3NCC2=O)cc1,92.6
4,CCOc1cc(/C=N/NC(=O)c2ccccn2)ccc1OC(=O)c1cccs1,115
5,COC(=O)c1ccc(COC(=O)c2ccccn2)cc1,121
6,CCOc1ccc(OCc2ccc(C(=O)OCc3ccccn3)o2)cc1,106
7,O=C(N[C@@H]1C[C@H]2CC[C@@H]1C2)c1ccco1,123
8,Clc1ccc(SCCOCCN2CCc3ccccc3C2)cc1,87.8
9,O=C(OCn1nnc2ccccc2c1=O)c1cccs1,121
10,COc1ccccc1C1=NOC(COC(=O)c2ccc([N+](=O)[O-])cc2)C1 (centres undefined),100
11,Cc1ccc(-c2nnc(-c3cccs3)o2)cc1,117
12,Fc1ccc(-c2nnc(-c3ccc(F)cc3)o2)cc1,92.1
13,Fc1ccc(-c2nnc(CSc3nnc(-c4cccs4)o3)o2)cc1,104
14,COc1cccc(OCc2nnc(-c3cccs3)o2)c1,119
15,O=C1N=c2ccccc2=C1c1c(O)n(-c2cccc(F)c2)[nH]c1=O,120
16,CCCn1nnnc1NCc1ccc(C(C)C)cc1,117
17,Cc1ccnc(-n2c(C)cc(/C=C3\C(=O)NC(=S)N(C)C3=O)c2C)c1,106
18,CCn1c(O)c(C(=O)CC2NCCc3ccccc32)c(=O)n(CC)c1=S (centres undefined),108
19,Cc1cc(C)c2c(=O)n(CC(=O)Nc3cccc(Cl)c3C)sc2n1,90.7
20,CCOc1ccc(NC(=O)CCc2ccc(C)o2)cc1,126
21,COc1ccc(OCCOC(=O)CCS(=O)(=O)c2ccc(C)cc2)cc1,86.2
22,COC(=O)COc1ccc(-c2ccccc2)cc1C=O,97.4
23,COC(=O)c1ccc(COC(=O)CCS(=O)(=O)c2ccc(C)cc2)cc1,96.7
24,Cc1ccc(OC(=O)CCS(=O)(=O)c2ccc(C)cc2)cc1,110
25,COc1ccc(-c2cc(O)cc(O)c2)cc1,116
26,COc1ccc(-c2cc(=O)oc(-c3cccc(C)c3)n2)cc1,101
27,COC(=O)COc1ccc2c(=O)c(-c3ccccc3)coc2c1,106

row,SMILES,viability [%]
1,Cc1cc(Br)ccc1OCC(=O)NNC(=O)C(=O)Nc1ccccc1,111
2,O=C1CCCC(O)=C1C=Nc1ccc2c(c1)oc1ccccc12,95.8
3,C(#CCN1CCOCC1)COCc1ccccc1,105
4,CC(CCc1ccccc1)NC(=O)COC(=O)c1cccs1 (centres undefined),117
5,Cc1nc2scc(-c3ccccc3)c2c(=O)o1,110
6,CCN(CC)c1ccc(NC2CC(=O)N(CCc3ccc(OC)cc3)C2=O)cc1 (centres undefined),86.6
7,O=C(OCc1nnc(-c2ccccc2)o1)c1ccc(Br)o1,109
8,CCCOC(=O)c1ccc(NC(=O)C2C3C=CC(O3)C2C(=O)O)cc1 (centres undefined),107
9,C=CCNc1nc(C(=O)OCC(=O)c2cccc(Br)c2)cs1,112
10,Fc1cccc2sc(N3CCCC3)nc12,99.3
11,Cc1ccc(C(=O)N/N=C/C=C/c2ccccc2)cc1,88.7
12,Cc1ccc(NC(=S)C2=C(O)c3sccc3N(C)S2(=O)=O)cc1,103
13,O=C(CCNc1ccc(Cl)c(C(F)(F)F)c1)c1ccco1,103
14,C/C(=N\NC(=O)c1ccccc1)c1nc2ccccc2n1C,116
15,O=C(NCCSc1ccccc1)c1ccc(Br)cc1,99.8
16,COc1ccc(NC(=O)c2nc3ccccc3s2)cc1,115
17,CN(C)c1ccc(NC(=O)COC(=O)c2cc(Cl)ccc2[N+](=O)[O-])cc1,123
18,CCOC(=O)CNc1ccc(C(=O)OCC)cc1[N+](=O)[O-],116
19,CC(C)=CCN1CCN(Cc2cn(C(C)C)c3ccccc23)CC1CCO (centres undefined),85.5
20,COc1cccc2cc(-c3nc4ccccc4[nH]3)c(=O)oc12,107
21,CSc1nc(=S)cc(C)[nH]1,122
22,CC(NC(=O)c1cc([N+](=O)[O-])cc([N+](=O)[O-])c1)c1ccc(-n2ccnc2)cc1 (centres undefined),111
23,COc1ccccc1NC(=O)c1cnc(SC)nc1,108
24,COc1cccc(NC(=O)c2cnc(SC)nc2)c1,101
25,Cc1ccc(S(=O)(=O)NCc2ccc(C(=O)NCCCN3CCC(Cc4ccccc4)CC3)cc2)cc1,92.3
26,Nc1c(Cl)cc(Cl)cc1C(=O)OCC(=O)N1CCCC1,80
27,COc1ccccc1-c1nnc(-c2ccc(C)cc2)o1,70.8

row,SMILES,viability [%]
1,COc1ccccc1-c1cc(SC)c(C#N)c(=O)o1,97.9
2,CC(=O)c1ccc(OCC(=O)Nc2ccc3c(c2)CCC3)cc1,90.6
3,Cc1nnc(N/N=C/c2ccc(-c3ccc(Br)cc3)o2)n1N,104
4,CC(=O)N(c1nnc(-c2ccc(C)cc2)s1)C1CCCC1,99.3
5,CC1=NN(C(=O)c2cc(C)nn2C)C(O)(C(F)(F)F)C1 (centres undefined),112
6,CC1=NN(C(=O)c2csc(C(C)C)c2)C(O)(C(F)(F)F)C1 (centres undefined),109
7,CC1=NN(C(=O)CCCc2ccccc2)C(O)(C(F)(F)F)C1 (centres undefined),103
8,O=C(c1ccccc1[N+](=O)[O-])N1N=C(c2ccccc2)CC1(O)C(F)(F)F (centres undefined),85.2
9,CCOC(=O)C1=C(C)NC(=O)NC1c1ccc(-c2ccc(F)cc2)o1 (centres undefined),100
10,COc1cccc(-c2nc(C=O)cs2)c1,99.6
11,CCOC(=O)c1cc(-c2cccc([N+](=O)[O-])c2)on1,95.3
12,CC(NC(=O)c1cccc(F)c1)C1CC2CCC1C2 (centres undefined),93.8
13,COc1ccc(CNC(=O)COC(=O)C2CC3C=CC2C3)cc1 (centres undefined),114
14,CCCCNC(=O)Nc1nnc(-c2ccc(Cl)cc2)o1,89.7
15,O=C(CCN1CCC(c2cccs2)=N1)c1cccs1,91.7
16,O=c1ccn(-c2ccccc2)[nH]1,120
17,COC(=O)c1ccc(CO/N=C/c2ccc(OC)cc2)o1,117
18,CCOC(=O)c1c(-c2ccc(C)o2)csc1NC(=O)CN1CCCCC1,76.7
19,Cc1ccc(C(=O)COC(=O)CCc2ccc(S(=O)(=O)N3CCCCC3)cc2)cc1,130
20,Cc1ccc(OCC(=O)N2CCCc3ccccc32)cc1,76
21,COc1cc2c(cc1OC)CN(CCC(=O)c1ccc(Br)cc1)CC2,94.5
22,COc1ccc(C(O)CNc2ccc(C)cc2)cc1 (centres undefined),86.4
23,COc1ccc(C(C)NC(=O)CCc2ccccc2)cc1 (centres undefined),105
24,COc1ccc(C(=O)CCNc2ccc(F)cc2)cc1,94.5
25,CC(C)Oc1ccc(CNC(=O)Oc2ccccc2)cc1,112
